27 molecules from PubChem BioAssay AID624034 (National Center for Advancing Translational Sciences (NCATS), 2012) can be followed below.

Records with an inconclusive call do not appear. A number with no mark means an inactive call. Activity calls are given as the source filed them. Calls come from the whole dose curve; as a rule, active = well fitted inhibition curve with a large enough effect; inconclusive = small, poorly fitted or top-dose-only effect; inactive = flat fitted curve, though single readings scatter.

Chain of Dual specificity protein kinase CLK4 (Homo sapiens) (Q9HAZ1 whole entry, looked up, canonical isoform): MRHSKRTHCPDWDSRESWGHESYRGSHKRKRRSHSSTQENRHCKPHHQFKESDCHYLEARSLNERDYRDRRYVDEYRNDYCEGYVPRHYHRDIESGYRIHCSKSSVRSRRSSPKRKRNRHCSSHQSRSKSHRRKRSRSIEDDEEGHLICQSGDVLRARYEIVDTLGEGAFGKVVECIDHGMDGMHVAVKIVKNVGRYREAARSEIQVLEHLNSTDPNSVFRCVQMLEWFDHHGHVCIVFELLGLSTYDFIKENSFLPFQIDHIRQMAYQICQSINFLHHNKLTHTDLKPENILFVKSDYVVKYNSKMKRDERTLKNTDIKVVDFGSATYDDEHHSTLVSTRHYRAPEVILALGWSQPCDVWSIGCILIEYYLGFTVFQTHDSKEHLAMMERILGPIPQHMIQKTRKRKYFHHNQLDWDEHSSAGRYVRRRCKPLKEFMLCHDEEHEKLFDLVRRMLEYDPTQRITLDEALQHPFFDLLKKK

In this assay the target is Dual specificity protein kinase CLK4 (Homo sapiens) (UniProt Q9HAZ1). The assay is described as follows: Reaction Biology data for inhibitors of CLK4: Probe SAR. The conditions noted are these: Reaction Biology CLK4 kinase assay, 10 uM ATP; series mostly up to 10 µM; activity change, negative = inhibition: at the top concentration. From the text:
Alternative splicing of pre-mRNAs plays a major role in the regulation of eukaryotic gene expression. Alternative splicing is now thought to be one of the primary reasons for the complexity of higher organisms leading to an average of three protein isoforms per gene. Aberrant splicing can lead to a number of diseases and is known to play a role in rare genetic diseases such as progeria syndrome. Hutchinson-Gilford Progeria Syndrome (HGPS) is a pediatric premature aging disease caused by a spontaneous mutation in the lamin A/C (LMNA) gene due to a single point mutation in the lamin A gene effecting 1 in 4 million people. To identify both specific splicing modulators of the lamin A gene as well as general splicing modulators, a cell-based HTS assay was developed using a minigene reporter system (AIDs, 1459 & 1487). […] This AID summarizes the characterization of lead compounds in Clk4. NIH Molecular Libraries Probe Production Centers Network [MLPCN] NIH Chemical Genomics Center [NCGC] MLPCN Grant: MH084827 Assay Submitter (PI): Tom Misteli
Compound IC50s were determined at Reaction Biology (http://www.reactionbiology.com) with ten concentration points starting at 10 uM in the assay using a 3-fold dilution series. The control compound staurosporine was also tested in the 10-dose IC50 mode with the same 3-fold serial dilution, again starting at 10 uM. All kinase reactions were performed using 10 uM ATP in the assay. 100% activity was taken from kinase reactions with DMSO alone (the vehicle used for compound stock solutions).
`Clc1ccc(CNc2nccc(-c3ccc4[nH]ncc4c3)n2)cc1Cl`: the Potency was 0.0303 µM (active).
Still for that read-out and setting: as for `Cc1c(-c2ccnc(NCc3ccc(Cl)cc3)n2)sc(=O)n1C`, the figure is 0.273 µM (active).
The same measure, in the same setting: next, `Clc1ccc(CNc2nccc(-c3ccc4c(c3)OCO4)n2)cc1Cl`: 0.0144 µM (active); `c1nc(NCC2CCCO2)c2cc(-c3ccc4c(c3)OCO4)ccc2n1` (configuration not stated): 0.0501 µM (active); `c1cncc(CNc2ccnc(-c3ccc4cn[nH]c4c3)n2)c1`: 1.29 µM (active).
Take `Cc1nc(CN(C)c2ncnc3ccc(-c4ccc5[nH]ncc5c4)cc23)cs1`: the Potency was 0.0377 µM (active).
The same measure, in the same setting: as for `Brc1cc(Br)cc(CNc2nccc(-c3ccc4c(c3)OCO4)n2)c1`, the figure is 0.0094 µM (active); as for `Clc1ccc(CNc2nccc(-c3ccc4cn[nH]c4c3)n2)cc1Cl`, 0.123 µM (active).
With `Cc1nc(CNc2ncnc3ccc(-c4ccc5c(c4)OCO5)cc23)cs1`, the Potency is 0.025 µM (active).
The same measure, in the same setting: as for `COc1cccc(-c2ccnc(NCc3ccc(Cl)cc3)n2)c1`, the figure is 6.81 µM (active).
`COc1ccc(-c2ccnc(NCc3ccc(Cl)c(Cl)c3)n2)cc1OC`: the “activity change, negative = inhibition” value is -40.9%.
With `Cc1nc(CN(C)c2ncnc3ccc(-c4ccc5c(c4)OCO5)cc23)cs1`, the Potency is 0.0159 µM (active).
Consider `c1cncc(CNc2ccnc(-c3ccc4[nH]ncc4c3)n2)c1`, for which the Potency was 0.574 µM (active).
With `Clc1ccc(CNc2ncncc2-c2ccc3c(c2)OCO3)cc1Cl`, the Potency was 0.526 µM (active).
With `COc1cccc(-c2ccnc(NCc3ccc(Cl)c(Cl)c3)n2)c1`, the Potency is 3.86 µM (active).
On the same count and under the same terms, next, `FC(F)(F)c1cc(Br)cc(Nc2nccc(-c3ccc4c(c3)OCO4)n2)c1`: 0.0855 µM (active); `Brc1ccc(CNc2nccc(-c3ccc4c(c3)OCO4)n2)cc1Br`: 0.0177 µM (active).
On the same count and under the same terms, next, `Clc1cc(Cl)cc(CNc2ncncc2-c2ccc3c(c2)OCO3)c1`: 0.0682 µM (active).
Turning to `Cc1c(-c2ccnc(NCc3cccnc3)n2)sc(=O)n1C`, the Potency was 0.0878 µM (active).
Turning to `c1cncc(CNc2nccc(-c3ccc4c(c3)OCO4)n2)c1`, the Potency was 0.0159 µM (active).
Still for that read-out and setting: as for `COc1ccc(-c2ccnc(NCc3ccc(Cl)cc3)n2)cc1`, the figure is 0.319 µM (active); as for `FC(F)(F)c1cccc(Nc2nccc(-c3ccc4c(c3)OCO4)n2)c1`, 0.0417 µM (active).
On the same count and under the same terms, next, `c1cc(-c2ccc3c(c2)OCO3)nc(Nc2ccc3c(c2)OCO3)n1`: 0.0748 µM (active).
In the case of `O=[N+]([O-])c1cc(Nc2nccc(-c3ccc4c(c3)OCO4)n2)cc(C(F)(F)F)c1`, the Potency was 0.0231 µM (active).
On the same count and under the same terms, as for `Clc1ccc(CNc2nccc(-c3ccc4c(c3)OCCO4)n2)cc1Cl`, the figure is 0.0131 µM (active).
The same measure, in the same setting: next, `c1cncc(CNc2nccc(-c3ccc4[nH]ncc4c3)n2)c1`: 0.06 µM (active); `COc1ccc(-c2ccnc(NCc3ccc(Cl)c(Cl)c3)n2)cc1`: 0.0917 µM (active).
